CRFR2-BP antag – blocks CRF-induced signaling of the CRF-BP/CRF-R2 complex | HEK293 CRF-R2/CRF-BP, CRF-induced calcium fluorescence | inhibition, % at 11.8 µM | actives 0.59% (n = 350,000) | AID 588475;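 active = inhibition of the ligand-induced calcium signal above about 50% at the single tested concentration, limit read from the data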
ANO1 block – mouse TMEM16A channel inhibition, primary screen. Q8BHY3. HEK293 TMEM16A/YFP iodide influx fluorescence, ionomycin. normalized B-score (activity score, 25-100; higher = stronger inhibition) at 10 µM. actives 1.2% (n = 310,000);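 active = ratio plate-corrected score three or more library SD toward inhibition, starting fluorescence score within five deviations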;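 also: score derived from kinetic fluorescence span divided by baseline fluorescence per well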
Target sequence (Q8BHY3 whole entry, looked up): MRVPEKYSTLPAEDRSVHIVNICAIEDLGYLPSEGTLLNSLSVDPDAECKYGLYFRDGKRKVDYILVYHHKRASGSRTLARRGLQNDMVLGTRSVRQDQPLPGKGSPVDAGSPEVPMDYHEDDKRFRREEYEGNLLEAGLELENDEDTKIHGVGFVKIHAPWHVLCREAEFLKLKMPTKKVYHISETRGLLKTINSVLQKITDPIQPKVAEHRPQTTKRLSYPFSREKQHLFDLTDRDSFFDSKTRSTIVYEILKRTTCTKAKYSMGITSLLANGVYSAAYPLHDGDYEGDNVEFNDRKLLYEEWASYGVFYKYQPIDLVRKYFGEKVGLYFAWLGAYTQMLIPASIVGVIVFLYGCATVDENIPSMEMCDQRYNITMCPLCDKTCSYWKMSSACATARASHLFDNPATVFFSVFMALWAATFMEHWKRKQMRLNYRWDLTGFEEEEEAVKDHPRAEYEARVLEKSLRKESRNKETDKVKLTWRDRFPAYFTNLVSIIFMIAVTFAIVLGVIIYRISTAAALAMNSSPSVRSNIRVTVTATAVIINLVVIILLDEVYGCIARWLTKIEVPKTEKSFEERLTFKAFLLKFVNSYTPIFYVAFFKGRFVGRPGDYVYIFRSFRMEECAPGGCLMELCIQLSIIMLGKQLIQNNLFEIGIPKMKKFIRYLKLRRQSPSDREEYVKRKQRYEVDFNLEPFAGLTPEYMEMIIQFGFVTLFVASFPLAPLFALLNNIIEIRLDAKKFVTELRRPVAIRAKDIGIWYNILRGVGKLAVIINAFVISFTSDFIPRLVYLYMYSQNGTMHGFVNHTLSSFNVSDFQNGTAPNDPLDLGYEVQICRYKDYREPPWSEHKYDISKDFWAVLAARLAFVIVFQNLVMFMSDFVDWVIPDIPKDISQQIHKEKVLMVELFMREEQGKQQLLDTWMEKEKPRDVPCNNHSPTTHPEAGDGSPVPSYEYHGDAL
CRFR2-BP ag – agonists of human CRF-binding protein/CRF-R2 receptor complex; AID 588473; activation, % at 13.2 µM; actives 0.46% (n = 350,000); HEK293 CRF-R2/CRF-BP, calcium dye fluorescence (FLIPR); percent of saturating CRF peptide response;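 active = activation of at least 50%, plus an integration ratio under a set limit after plate pattern correction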;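 also: plate controls were neutral control wells without compound for no effect and CRF at EC100 for full effect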
TMEM16A act – activates or potentiates the mouse TMEM16A chloride channel | actives 0.3% (n = 340,000) | AID 623877 | B-score at 10 µM | HEK293 TMEM16A/YFP-H148Q/I152L, iodide quench fluorescence; active compounds read low | Q8BHY3;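 active = fluorescence-ratio B-score plate-corrected deviation score at least 3 library SD below zero, with starting fluorescence score within 5 deviations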;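 also: channel opened by trigger with iodide after compound preincubation; score built on the fluorescence ratio of max minus min over baseline; more negative score means more quench and so TMEM16A activation or potentiation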
NR3A LBD binder – NR3A (human) ligand-binding domain modulation; NR3A LBD differential scanning fluorimetry, Tm shift; 0% = protein alone, 100% = glycine-bound protein; Tm shift relative to glycine control, % at 25 µM; actives 2.5% (n = 340,000);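 active = melting temperature shift of at least 10% of the positive control shift, at one fixed dose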
MPTP block – permeability transition pore inhibition | isolated mouse mitochondria, Ca2+ swelling absorbance, 30 min | inhibition, % at 10 µM | actives 1.4% (n = 360,000) | AID 602449;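 active = inhibition of 50% or more, scaled per plate between neutral and stimulator controls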;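 also: 0% = DMSO wells given calcium and 100% = 1 mM EGTA wells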
* marks the source's active call; other numbers are inactive results; i = inactive; x = not tested or not shown. A selection: hits, their analogues and other compounds. The true share with any hit is near 5.1%.

SMILES	CRFR2-BP antag	ANO1 block	CRFR2-BP ag	TMEM16A act	NR3A LBD binder	MPTP block
Cc1ccc(OCC(=O)Nc2ccc(S(=O)(=O)N3CCOCC3)cc2)c(C)c1	-10.1	x	-1.0	i	10.5*	-0.4
COc1ccc(CN2CCS(=O)(=O)CC2)cc1OC	64.0*	i	5.1	i	0.6	-1.9
Nc1ccc2nc3c(=O)n(C4CCCCC4)c(=O)[nH]c3nc2c1	-118.7	i	166.6*	i	-1.0	0.5
Cn1c(=O)[nH]c(N)c(Br)c1=O	10.8	x	-1.8	i	-1.9	-1.4
COc1ccc(OC)c(-c2cc(C(=O)Nc3ccccc3C(N)=O)c3ccccc3n2)c1	-24.9	i	-2.8	i	10.9*	0.5
COc1ccc(C(=O)O/N=C(\N)c2ccc(Cl)cc2)cc1	-3.0	i	-1.4	i	20.5*	-0.9
Cc1nn(-c2ccc(Cl)cc2)c(=O)c2c(C)noc12	3.8	i	-2.2	i	-0.5	1.1
Cc1ccc(N=c2ssnc2Cl)cc1	-7.7	i	9.4	i	21.9*	1.2
COc1ccc(CC(=O)Nc2ccc3c(c2)CCC3)cc1OC	6.1	25*	2.5	i	-2.5	2.7
CCN(Cc1ccncc1)Cc1nc(-c2ccc(C(=O)OC)cc2)no1	13.1	i	0.1	i	-1.4	-0.6
COc1cc(-c2nnc(NC(=O)CCS(=O)(=O)c3ccccc3)o2)cc(OC)c1OC	2.8	i	0.0	i	0.3	0.2
CCn1c(O)c(/C=C2\C=NN=C2c2ccccc2)sc1=S	18.3	i	-0.6	i	-2.1	17.5
Cc1ccccc1N=C1SC(CC(=O)Nc2ccc3ccccc3c2)C(=O)N1Cc1ccccn1 (stereo unspecified)	-10.7	i	0.9	i	21.6*	-5.5
Cc1ccc(-c2nc(CSCC(=O)N3CCN(C(=O)c4ccco4)CC3)c(C)o2)cc1	9.7	i	-2.8	i	-1.0	-3.3
N#CC1=C(N)Oc2c(O)cc3ccccc3c2C1c1ccsc1 (stereo unspecified)	-83.8	i	-2.0	i	11.8*	6.5
CCOc1ccc2nc(N(CCCN(C)C)C(=O)c3ccc4c(c3)CCCC4)sc2c1	-29.5	i	10.7	i	0.9	1.4
CCN(CC)S(=O)(=O)c1cccc(C(=O)N/N=C(\C)c2cccs2)c1	21.4	i	-0.1	i	-0.1	-3.8
CCCc1nc(NCC2CCCO2)c2nnn(Cc3ccccc3)c2n1 (stereo unspecified)	12.8	i	3.4	-4.92*	-0.1	-7.3
Cc1ccc2c(c1)c1c3n2CCN(C(=O)Cn2c(-c4ccccc4)noc2=O)C3CCC1 (stereo unspecified)	-23.3	i	-0.6	i	-2.2	-0.7
COCC(C)n1c(SCc2ccc(C(=O)OC)cc2)nc2ccccc2c1=O (stereo unspecified)	15.2	i	1.4	i	1.7	0.5
Cc1c(C(=O)NN)nn(-c2ccc(Cl)cc2)c(=O)c1C#N	82.0*	i	0.8	i	-0.9	-0.9
O=C(Cn1cnc([N+](=O)[O-])c1)Nc1cc(Oc2ccc(Cl)cc2Cl)cc([N+](=O)[O-])c1	8.8	i	2.1	i	12.4*	5.3
C=CCOc1ccc(CNc2ccc3[nH]c(=O)[nH]c3c2)cc1OC	6.2	x	0.7	i	0.0	1.9
Cc1noc(C)c1COC(=O)c1ccc(-c2nc3ccccc3s2)s1	1.8	i	10.5	i	21.0*	-6.5
Oc1ccc(/C=N/Nc2nc(-c3ccc(Cl)cc3)cc(C(F)(F)F)n2)cc1	-19.6	i	-1.1	i	31.6*	7.2
NCCc1ccc(O)c(O)c1	-10.2	i	-1.1	i	0.8	x
COc1ccc(NC(=O)COc2cccc(-n3cnnn3)c2)cc1Cl	13.1	i	-0.7	i	-14.3	1.0
Cn1cccc1/C=C1\CC(C(C)(C)C)C/C(=C\c2cccn2C)C1=O (stereo unspecified)	-118.6	i	79.0*	i	-5.0	2.9
C[C@H](CO)NC(=O)c1nc[nH]c1C(=O)N[C@H](C)c1ccccc1	2.1	x	0.5	x	x	-0.8
c1ccc(N2CCN(c3ccccc3)C2c2cccnc2)cc1	-0.3	i	-0.2	i	10.2*	0.9

Bioassay records as filed in PubChem BioAssay.
